Measured values taken from PubChem BioAssay (EPA / NIEHS).
Records with an inconclusive call do not appear. Activity calls are given as the source filed them. How the source made its calls: active means hit-call score of the fitted dose curve at least 0.9, where 1 is the maximum; inconclusive means response in the unintended direction; inactive means score below 0.9.

Assay: Tanguay_ZF_120hpf_AXIS_legacy: (Legacy) Oregon State University Tanguay Lab 120 Hour Post-fertilization zebrafish Assay for Body Axis Malformation (AID 2283635);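 on AC50: potency for an increased fraction of larvae scored with body axis malformation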
How it was run: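 Binary scoring of axis defects at 120 hpf under brightfield, fitted positive versus DMSO. Tropical 5D embryos, chorion removed by pronase at 4 hpf, were singly exposed in sealed, dark plates at 28C from 6 hpf; DMSO 0.64% final.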
In the case of `CN1CCN(c2ccccc2/C=C2\SCCN(c3ccc(Cl)c(Cl)c3)C2=O)CC1`, the outcome is reported as “inactive”.
For `Oc1cccc(O)c1`, the outcome was “inactive”.
In the case of `Oc1cc2ccccc2c2ccccc12`, the AC50 is reported as 10.4 µM (active).
For `CC#C[C@]1(O)CC[C@H]2[C@@H]3CCC4=CC(=O)CCC4=C3[C@@H](c3ccc(N(C)C)cc3)C[C@@]21C`, the AC50 was 82.8 µM (active).
With `CCCCCCCC(=O)O` the outcome was “inactive”.
With `NC(=O)N1C(=O)C(C(=O)c2cc(Cl)cs2)c2cc(F)c(Cl)cc21` (stereo not drawn) the outcome was “inactive”.
For `COCC(C)O` (stereo not drawn), the outcome was “inactive”.
For `O=C(O)Cc1cc(I)c(Oc2cc(I)c(O)c(I)c2)c(I)c1`, the AC50 was 0.0204 µM (active).
In the case of `COc1ccc([N+](=O)[O-])cc1N`, the outcome is reported as “inactive”.
With `NC(=O)N(O)[C@@H]1C=C[C@H](Oc2cccc(Oc3ccc(F)cc3)c2)C1` the outcome was “inactive”.
For `OC1CCC(C2CCCCC2)CC1` (stereo not drawn), the outcome was “inactive”.
With `CC(C)(C)CC(C)(C)c1ccc(O)c(-n2nc3ccccc3n2)c1` the outcome was “inactive”.
In the case of `CC(C)(C)c1ccc(O)c(C(C)(C)C)c1`, the outcome is reported as “inactive”.
For `c1ccc2c(c1)Cc1ccccc1-2`, the outcome was “inactive”.
In the case of `COC(=O)CCCCC(=O)OC`, the outcome is reported as “inactive”.
For `CCCCCCCCC(=O)O`, the outcome was “inactive”.
In the case of `c1ccc2cc3c(ccc4ccccc43)cc2c1`, the AC50 is reported as 12.5 µM (active).
With `O=c1c(-c2ccc(O)cc2)coc2cc(O)ccc12` the outcome was “inactive”.
For `Nc1cccc2c(N)cccc12`, the outcome was “inactive”.
In the case of `CCCOC(=O)c1ccc(O)cc1`, the AC50 is reported as 46.4 µM (active).
In the case of `CC[C@H](c1ccc(O)cc1)[C@@H](CC)c1ccc(O)cc1`, the outcome is reported as “inactive”.
For `CC(C)(C)c1cc(C(C)(C)C)c(O)c(C(C)(C)C)c1`, the outcome was “inactive”.
With `CCC(C)(C)C1CCC(O)CC1` (stereo not drawn) the outcome was “inactive”.
